Bioassay records as filed in PubChem BioAssay.
Mdm2 MdmX PPI – inhibitors of human Mdm2-MdmX association, primary screen, cell-based, luminescence, split luciferase, SaOS-2, uHTS. SaOS-2 split-luciferase Mdm2/MdmX complementation. inhibition, % at 8 µM. Protein Mdm4 (Homo sapiens) + E3 ubiquitin-protein ligase Mdm2 (Homo sapiens), …. hit rate 3% among 330,000;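 active = inhibition of at least 50% at 8 µM in the primary screen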
Target sequence (O15151 whole entry, looked up): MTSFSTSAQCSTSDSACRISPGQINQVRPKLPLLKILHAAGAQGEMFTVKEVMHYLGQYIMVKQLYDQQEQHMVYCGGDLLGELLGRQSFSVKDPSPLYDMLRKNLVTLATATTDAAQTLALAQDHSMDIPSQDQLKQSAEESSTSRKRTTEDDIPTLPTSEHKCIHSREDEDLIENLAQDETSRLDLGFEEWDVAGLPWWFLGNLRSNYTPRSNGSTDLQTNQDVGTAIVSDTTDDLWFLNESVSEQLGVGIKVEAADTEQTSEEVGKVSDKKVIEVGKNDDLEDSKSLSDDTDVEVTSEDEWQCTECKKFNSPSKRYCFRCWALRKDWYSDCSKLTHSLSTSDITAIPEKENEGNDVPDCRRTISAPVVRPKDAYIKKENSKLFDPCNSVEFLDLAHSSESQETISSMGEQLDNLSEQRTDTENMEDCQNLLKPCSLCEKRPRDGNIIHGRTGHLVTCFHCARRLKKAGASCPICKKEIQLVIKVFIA
Target sequence (Q00987 whole entry, looked up): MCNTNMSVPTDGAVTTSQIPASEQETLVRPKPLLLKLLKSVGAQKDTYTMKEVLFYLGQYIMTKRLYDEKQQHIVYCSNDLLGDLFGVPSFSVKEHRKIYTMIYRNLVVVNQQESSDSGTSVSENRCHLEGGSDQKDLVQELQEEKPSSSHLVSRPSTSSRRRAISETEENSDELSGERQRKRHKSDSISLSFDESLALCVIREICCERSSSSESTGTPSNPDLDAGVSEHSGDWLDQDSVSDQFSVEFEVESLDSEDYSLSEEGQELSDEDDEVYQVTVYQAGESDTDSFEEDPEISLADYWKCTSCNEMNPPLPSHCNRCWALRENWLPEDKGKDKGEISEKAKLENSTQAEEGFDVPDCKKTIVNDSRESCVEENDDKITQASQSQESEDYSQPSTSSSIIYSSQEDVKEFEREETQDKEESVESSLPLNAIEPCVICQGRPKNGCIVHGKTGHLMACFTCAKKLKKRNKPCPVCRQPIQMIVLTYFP
MPTP block – mitochondrial permeability transition pore inhibitors, primary screen, biochemical, isolated mouse mitochondria, absorbance; Ca2+ swelling absorbance, 30 min; AID 602449, 2012; inhibition, % at 10 µM; hit rate 1.4% among 360,000;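 active = inhibition of 50% or more, scaled per plate between neutral and stimulator controls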;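 also: 0% = DMSO wells given calcium and 100% = 1 mM EGTA wells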
Calb FLC – C. albicans growth inhibition with fluconazole, primary screen, CaCi-2 strain, Alamar Blue fluorescence | C. albicans CaCi-2 (fluconazole-resistant clinical isolate) + fluconazole, 48 h | growth inhibition, % (test concentration not listed) | hit rate 0.57% among 300,000;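 active = growth inhibition above about 58% in most replicates, limit read from the data, passing the limit was not always enough; inconclusive = exactly half the replicates above a set limit; inactive = most replicates below a set limit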;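 also: all wells also contain fluconazole at 8 µg/ml as a sub-toxic cotreatment; 0% = median of DMSO wells and 100% = median of geldanamycin control wells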
Beta cell apopt – inhibitors of cytokine-induced beta cell apoptosis, primary screen, luminescence; INS-1E cytokine-induced death, ATP luminescence, 48 h; percent of positive-control rescue, neutral wells zero; protection from apoptosis, % (test concentration not listed); hit rate 0.8% among 300,000; AID 435005, 2010;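 active = Every replicate reaches about 75%, or at least half do and their mean reaches it too, limit read from the data; inconclusive = At least half of replicates reach the limit but their mean does not; inactive = Under half of replicates reach the limit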;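 also: 0% = cytokine-treated negative control wells and 100% = positive control rescue; higher means more ATP so stronger rescue from cytokine killing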
CSC inhib – cancer stem cell viability inhibitors, primary screen, luminescence; cancer stem cell-like cells viability; inhibition, % at 7.5 µM; hit rate 1.1% among 300,000; in the data active = inhibition above about 75%; inconclusive = no clear call, values can overlap the other calls; tested in HMLE shEcad cells
Rh123 counter – fluorescence retest of MPTP screen hits in isolated mitochondria, single concentration | shares compounds with MPTP block | membrane potential, Rhodamine 123 fluorescence | inhibition, % at 10 µM | hit rate 78% among 5,000; in the data active = inhibition above about 22%;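 also: 0% = DMSO vehicle and 100% = positive control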
MPTP abs DR – mitochondrial permeability transition pore inhibitors, dose response, biochemical, absorbance, uHTS hits; shares compounds with MPTP block; isolated mitochondria swelling; IC50, µM; hit rate 58% among 780; AID 651561, 2012; in the data active = IC50 below about 20 µM
MPTP counter DR – fluorescent counter-screen in isolated mitochondria, dose response, counter-screen for MPTP inhibitor project, biochemical, fluorescence, uHTS hits | hit rate 49% among 780 | AID 651564, 2012 | isolated mitochondria counterscreen, fluorescence read-out | shares compounds with MPTP block | IC50, µM; in the data active = IC50 below about 80 µM
Active calls of the source: *; i = inactive; ? = inconclusive; / = no result shown. Hits are enriched below; roughly 4.8% of the tested compounds scored in any of these assays.

SMILES | Mdm2 MdmX PPI | MPTP block | Calb FLC | Beta cell apopt | CSC inhib | Rh123 counter | others
CCOc1ccc(-c2cc(C(=O)Nc3ccc(C)c(NS(C)(=O)=O)c3)[nH]n2)c(C)c1 | / | 0 | / | / | / | /
CCCc1nc2cc(C)c(Br)c(C)n2c1Cc1ccccc1OC | / | 4 | / | / | / | /
O=c1c2c(C(F)(F)F)cc(C(F)(F)F)nc2[nH]n1-c1ccccc1 | 18 | 90* | 18 | -3 | 10 | 68*
CC(=O)c1ccc(OCc2ccc(Oc3c(Cl)cccc3[N+](=O)[O-])cc2)cc1 | 5 | 56* | 7 | 1 | 15 | 36*
Cc1csc(-c2nc3ccccc3n2C(C(=O)NC(C)(C)C)c2ccccc2)c1 (stereo not given) | / | 5 | / | / | / | /
Cc1cccc(NC(=O)NC(C)CCc2ccccc2)c1 (stereo not given) | -17 | 64* | -13 | -6 | -9 | 73*
O=C(CNCc1cccs1)Nc1ccc(N2CCCCCC2)cc1 | 5 | 1 | 10 | 0 | 9 | /
CCCCn1c(N)c(-c2nc3ccccc3s2)c2c([N+](=O)[O-])nn(C)c(=O)c21 | 33 | 97* | -6 | 15 | 9 | -1 | MPTP abs DR=12*;MPTP counter DR=6.2*
Cc1ccc(OCC(O)CNC2CCCC2)c(C)c1 (stereo not given) | 4 | 1 | -1 | 3 | -10 | /
C[C@@H]1CN([C@H](C)CO)C(=O)CCCn2nncc2CO[C@@H]1CN(C)S(=O)(=O)c1ccc(-n2cccn2)cc1 | / | 0 | / | / | / | /
C=CCn1c(SCC2CCCCO2)nc2sc(CC)cc2c1=O (stereo not given) | 14 | 54* | -8 | 27 | 27 | 22*
COC(=O)c1ccc(NC(=O)Nc2cccc(F)c2)cc1 | -32 | 85* | 8 | 2 | 44 | 87*
CC(c1nccs1)N(C)c1nc2nonc2nc1N(C)C (stereo not given) | -3 | 0 | 0 | -3 | -19 | /
C=CCNc1nc(-c2c(C)nc3sccn23)cs1 | 10 | 9 | -1 | 4 | 5 | /
CCCCN(CCCC)S(=O)(=O)c1ccc(NC(=O)c2ccc([N+](=O)[O-])cc2Cl)cc1 | / | 95* | -4 | -3 | 47 | 96*
O=C(c1nc2ccc(Cl)cn2c1CN1CCC[C@H]1CO)N1CCCCCCC1 | 19 | -1 | -5 | -9 | -8 | /
COCCNc1nc(Nc2ccccc2Cl)c2sccc2n1 | / | 1 | / | / | / | /
Cc1cc(C(=O)CSc2n[nH]c(N)n2)c(C)n1-c1cc(F)ccc1F | -41 | 59* | 0 | -6 | 24 | 3 | MPTP counter DR=>80
Fc1ccc(NC(=S)NCCc2ccc(Cl)cc2)cc1 | 0 | 89* | -10 | 1 | 20 | 90*
Cc1ccc(-c2nn(-c3ccccc3)cc2/C=C2\SC(=S)N(CC(=O)O)C2=O)cc1 | 11 | 13 | 31 | 10 | 55 | /
CC(C)NC(=O)COC(=O)c1ccc(Cl)c(S(N)(=O)=O)c1 | 18 | -6 | -5 | 2 | -11 | /
CCN(CC(=O)Nc1ccc2c(c1)OCCO2)C(=O)CCc1ccccc1Cl | 22 | -2 | / | -5 | / | /
COc1ccc(NC(=O)C2Cc3c(-c4cccc(C(C)=O)c4)ccnc3O2)cc1 (stereo not given) | / | 2 | / | / | / | /
CCC1(CC)Cc2ccccc2-c2nc(NCCCO)[nH]c(=O)c21 | 7 | 0 | -1 | -15 | -10 | /
Cc1nn(-c2ccccc2)c(Cl)c1/C=N/NC(=O)c1ccccc1NS(=O)(=O)c1cccs1 | -5 | 88* | 4 | 14 | 37 | 66*
SMILES | Mdm2 MdmX PPI | MPTP block | Calb FLC | Beta cell apopt | CSC inhib | Rh123 counter | others
Cc1nc2sccn2c1-c1csc(NCc2ccccc2)n1 | 14 | 58* | 13 | 52 | -7 | 67*
O=C(NCC(c1cccs1)N1CCOCC1)c1ccccc1NS(=O)(=O)c1ccc(Cl)c([N+](=O)[O-])c1 (stereo not given) | 5 | 80* | 8 | 14 | 10 | 77*
Cc1cc(Cl)c(S(=O)(=O)NC2CCCC2)cc1OCC(=O)NC1CCCCC1 | 14 | 80* | -20 | 27 | -10 | 72*
COc1ccc([N+](=O)[O-])cc1N(CC(O)CN(CC(C)C)CC(C)C)S(=O)(=O)c1ccccc1 (stereo not given) | 13 | 2 | -5 | 3 | -11 | /
Oc1cccc2c(NC(=S)Nc3ccc(SC(F)F)cc3)cccc12 | 38 | 88* | 18 | -3 | -14 | 88*
COc1ccc(-c2csc(NS(=O)(=O)c3ccc([N+](=O)[O-])cc3)n2)cc1 | -36 | 84* | 4 | 3 | -13 | 78*
COc1ncnc2sc(-c3ccccc3)cc12 | -25 | 0 | -6 | 5 | 5 | /
O=C(N/N=C/c1cc([N+](=O)[O-])ccc1O)C1CCCCC1 | 4 | 21 | 9 | 34 | -4 | /
COc1ccc(C2=NN(C(=O)COc3ncnc4ccccc34)C(c3ccco3)C2)cc1 (stereo not given) | 35 | -2 | -20 | 0 | -1 | /
CC1CCN(S(=O)(=O)c2ccc(C(=O)Nc3ccccc3-c3nc4ccccc4[nH]3)cc2)CC1 | 37 | 94* | -6 | 11 | 17 | 64*
COc1ccccc1/C=C/C=N/NC(=O)c1cccs1 | -41 | 0 | 1 | 9 | -2 | /
COc1ccc(/C=C/C(=O)NNC(=O)C(C)Oc2ccccc2F)cc1OC (stereo not given) | 30 | -2 | / | -10 | -13 | /
COc1ccc(-c2cc(C(F)(F)F)nc(SCCC(=O)NCc3ccccc3)n2)cc1 | 6 | 60* | -10 | 9 | -5 | 2 | MPTP abs DR=>100;MPTP counter DR=>80
COc1ccccc1Cc1c(-c2ccc(F)cc2)nc2cc(C)c(Br)c(C)n12 | / | 2 | / | / | / | /
C=CCn1c(SCC(=O)Nc2cc(C)on2)nnc1-c1ccccc1F | 12 | -1 | / | -5 | / | /
NC(=O)c1ccccc1NS(=O)(=O)c1cccs1 | 13 | -4 | -5 | -3 | -11 | /
C[C@H](CO)N1C[C@H](C)[C@@H](CN(C)Cc2ccccc2)Oc2ccc(NC(=O)CCCCCC(=O)Nc3ccccc3N)cc2C1=O | 38 | -2 | / | 4 | 19 | /
COc1cccc(NC(=O)Cn2nnc(C(=O)Nc3ccccc3)c2N)c1 | -17 | 0 | 5 | 6 | -2 | /
CC(=O)c1cn(CCOc2ccccc2C)c2ccccc12 | 11 | 96* | 19 | / | 2 | 82*
CN(CC(=O)Nc1ccc(S(=O)(=O)N2CCCC2)cc1)Cc1ccc(Cl)cc1Cl | 7 | 6 | 0 | 0 | 11 | /
CCc1c(C)nc2ncnn2c1NCCc1ccc(Cl)cc1 | 25 | 90* | 51 | 61 | -9 | 40*
Cc1ccc(C)c(NC(=O)CCN2CCN(CCO)CC2)c1 | 7 | 1 | -1 | 1 | -6 | /
N#CCC(=O)Nc1ccc(C(=O)OC(C(=O)Nc2ccc([N+](=O)[O-])cc2Br)c2ccccc2)cc1 (stereo not given) | / | 4 | / | / | / | /
CCCCOc1ccc(CN=C(N)N)cc1Cl | 47 | -4 | -1 | 36 | 18 | /
CC(NC(=O)Nc1cccc([N+](=O)[O-])c1)(C(F)(F)F)C(F)(F)F | 48 | 106* | 22 | 37 | 2 | 102*
O=c1c2cc(Cl)ccc2nc(-c2ccccc2)n1O | 24 | -2 | 3 | -8 | -5 | /
